G9a block – G9a (human) methyltransferase inhibition | Q96KQ7 | G9a H3K9 monomethylation, AlphaScreen, 2 h | Potency, µM (series often up to 102 µM), most hits filed as inhibitors | 8.8% of 350,000 active | AID 504332; further: nearly all actives have a fitted effect of over 75% in size
Target sequence (Q96KQ7 913-1193 limits assumed): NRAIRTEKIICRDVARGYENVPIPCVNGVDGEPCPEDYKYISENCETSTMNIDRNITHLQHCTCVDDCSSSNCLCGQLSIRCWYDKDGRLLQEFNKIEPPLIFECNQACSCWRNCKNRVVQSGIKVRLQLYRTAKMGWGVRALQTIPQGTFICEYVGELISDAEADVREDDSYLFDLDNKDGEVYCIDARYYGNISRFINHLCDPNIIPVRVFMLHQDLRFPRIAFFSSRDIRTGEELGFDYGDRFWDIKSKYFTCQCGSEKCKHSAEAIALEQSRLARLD
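Methyltransferase reactions run at room temperature for 2 h (20 nM enzyme, 500 nM biotin-H3K9 peptide, 20 uM SAM) after a 15 min compound preincubation; product detected by AlphaScreen beads and anti-H3K9me1 antibody.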
HP1b chromo inh – inhibitors of HP1-beta chromodomain binding to methylated histone tails; AlphaScreen HP1-beta / biotin-H3K9me3 peptide binding; 0.56% of 390,000 active; P83916; AID 540317; Potency, µM (series often up to 114 µM), usual class: inhibitors; further: nearly all actives have a fitted effect of over 70% in size
Target sequence (P83916 whole entry, looked up): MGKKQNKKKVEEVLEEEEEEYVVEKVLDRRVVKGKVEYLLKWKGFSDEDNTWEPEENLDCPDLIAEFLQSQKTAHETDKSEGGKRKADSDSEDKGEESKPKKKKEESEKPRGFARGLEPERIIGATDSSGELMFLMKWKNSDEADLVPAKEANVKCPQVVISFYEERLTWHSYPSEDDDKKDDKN
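HP1-beta protein (50 nM final) preincubated 30 min at room temperature with biotinylated H3(1-18)K9me3 peptide (50 nM) in PBS pH 7.4, 0.01% Tween-20, then compound added for 30 min. AlphaScreen streptavidin donor/nickel chelate acceptor beads (10 ug/mL final), 30 min dark, luminescence read.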
L3MBTL1 block – L3MBTL1 (human) inhibition; Q9Y468; AlphaScreen L3MBTL1–H3K9me1 peptide binding; Potency, µM (doses to about 57.1 µM), hits mostly inhibitors; 0.66% of 230,000 active; AID 485360; further: nearly all actives have a fitted effect of over 60% in size
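L3MBTL1 50 nM + b-AHA-H3(1-15)K9me1 75 nM, 30 min RT; compound added, 30 min RT; streptavidin donor/Ni-chelate acceptor beads 10 ug/mL each final, 30 min RT dark; AlphaScreen read.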
JMJD2A Tudor – blocks the human JMJD2A Tudor domain; AID 504339; O75164; AlphaScreen JMJD2A-Tudor / H3K4me3 peptide binding; 4.4% of 390,000 active; Potency, µM (titrated, usually from 114 µM), usual class: inhibitors; further: nearly all actives have a fitted effect of over 50% in size
BAZ2B block – BAZ2B (human) inhibition; Q9UIF8; AlphaScreen BAZ2B-H3K14Ac peptide displacement; Potency, µM (highest dose often 114 µM), most hits filed as inhibitors; 4.4% of 360,000 active; AID 504333; further: nearly all actives have a fitted effect of over 60% in size
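In this displacement format the biotinylated H3(5-23) peptide acetylated at Lys14 serves as ligand at 50 nM, with BAZ2B at 50 nM in PBS pH 7.4 containing 0.01% Tween-20. Donor and acceptor beads are 10 ug/mL final.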
Sfp inh – blocks B. subtilis Sfp PPTase activity. Biochemical Sfp PPTase activity, qHTS. Potency, µM, hits mostly inhibitors. 3.5% of 310,000 active. AID 1490;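 further: the enzyme is Sfp with the accession as filed and its product quenches rhodamine fluorescence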
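Compounds were incubated with enzyme (final 15 nM) for 15 min at room temperature before substrate addition started the reaction. Fluorescence at 525 nm excitation, 598 nm emission was recorded immediately and after 30 minutes.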
Large screens that a line does not name were inactive; ! = a repeat was not active. Compounds with a hit are over-represented: about 12% of the library has one in this group of screens. The call rests on the fitted dose curve; in most records, active means well fitted curve in the direction sought with a large enough effect; inconclusive means small, poorly fitted or top-dose-only effect, or another doubt; inactive means no such curve, though single readings can be large; an effect the other way counts as inactive or inconclusive.

COc1ccc(-c2onc3ccc(Cl)cc23)cc1	G9a block inconclusive, Sfp inh 50µM (no result: L3MBTL1 block)
CC(C)c1ccc2c(c1)C1(NN=C(c3ccccc3)S1)C(=O)N2 (centres undefined)	G9a block 17.8µM, HP1b chromo inh inconclusive, L3MBTL1 block inconclusive, JMJD2A Tudor 70.8µM, BAZ2B block 10µM
c1ccc(CCNCCCOc2cccc3ccccc23)cc1	JMJD2A Tudor 40µM
O=C(O)c1cc(C(=O)O)cc(N2C(=O)CSC2=S)c1	G9a block 18µM, BAZ2B block inconclusive (no result: L3MBTL1 block)
CCCNC(=O)COC(=O)/C=C/c1ccc(C)o1	G9a block 50µM
COc1cccc(C2/C(=C(/O)c3ccc4c(c3)CC(C)O4)C(=O)C(=O)N2c2nnc(C)s2)c1 (centres undefined)	G9a block 40µM (no result: L3MBTL1 block)
CCCCc1nn2c(=O)cc(COC(=O)c3ccc(NC(=O)CCc4ccccc4)cc3)nc2s1	none (no result: L3MBTL1 block, Sfp inh)
Cn1c(=O)n(C)c2cc(S(=O)(=O)NCCOCCO)ccc21	none (no result: L3MBTL1 block)
COc1ccc(CCN(C)CCCN2CC(c3ccccc3)CC2=O)cc1OC (centres undefined)	G9a block 50.1µM, JMJD2A Tudor 25.1µM, BAZ2B block inconclusive (no result: L3MBTL1 block)
O=S(=O)(NCC(c1cccnc1)N1CCN(c2ccc(F)cc2)CC1)c1cc(F)ccc1F (centres undefined)	JMJD2A Tudor inconclusive (no result: G9a block, L3MBTL1 block, BAZ2B block, Sfp inh)
CCOC(=O)c1c(NC(=S)Nc2cc([N+](=O)[O-])ccc2OC)sc2c1CCCCC2	G9a block inconclusive, BAZ2B block inconclusive, Sfp inh 22.4µM (no result: HP1b chromo inh, JMJD2A Tudor)
COc1cccc(CNC(=O)CNS(=O)(=O)c2ccc3nc(C)sc3c2)c1	none (no result: L3MBTL1 block, Sfp inh)
COc1ccccc1C1C([N+](=O)[O-])=CC([N+](=O)[O-])=CN1C (centres undefined)	G9a block inconclusive
CC(=O)N1CCN(C(=S)NC(=O)c2ccc(F)cc2)CC1	JMJD2A Tudor 1.58µM (no result: G9a block, BAZ2B block, Sfp inh)
CN(c1ccccc1)c1ncccn1	none (no result: G9a block, L3MBTL1 block, BAZ2B block, Sfp inh)
FC(F)(F)c1cccc(CN2CCSCC2)c1	G9a block 10µM, HP1b chromo inh inconclusive, JMJD2A Tudor 22µM, BAZ2B block 56µM
COC(=O)c1ccc(NC(=O)CN2CCN(S(=O)(=O)c3cc(Cl)ccc3OC)CC2)cc1	G9a block 35µM
OC(COc1ccc(Cl)cc1Cl)Cn1ccnc1 (centres undefined)	none (no result: L3MBTL1 block)
Cc1ccc(NC(=O)CN(C)CC(=O)Nc2cccc(F)c2)cc1S(=O)(=O)N1CCCCCC1	G9a block 5.6µM, HP1b chromo inh inconclusive, JMJD2A Tudor 18µM, BAZ2B block 50µM
CC12CCC=CC1C(c1cccc(Br)c1)N(Cc1ccccc1)C2=O (centres undefined)	none (no result: G9a block, L3MBTL1 block, BAZ2B block)
CC(C)NCC(O)c1cc(O)cc(O)c1 (centres undefined)	G9a block 25µM! (no result: L3MBTL1 block)
CCOc1ccccc1CNC(=O)C1CCN(Cc2cc3ccccc3n2Cc2ccccc2)CC1	none (no result: L3MBTL1 block, Sfp inh)
COc1cccc(C2C(C(=O)c3sc(C)nc3C)=C(O)C(=O)N2CCN2CCOCC2)c1 (centres undefined)	G9a block 50µM, JMJD2A Tudor inconclusive
CN(C)CCCN1c2ccccc2Sc2ccccc21	G9a block 45µM!, BAZ2B block inconclusive
O=S(=O)(Nc1cc(F)ccc1F)c1ccc2[nH]c3c(c2c1)CCCC3	G9a block inconclusive, JMJD2A Tudor inconclusive, BAZ2B block inconclusive (no result: L3MBTL1 block, Sfp inh)
CCOc1[nH]c(/N=C/c2ccccc2)c(C#N)c1C#N	none (no result: G9a block, L3MBTL1 block, BAZ2B block, Sfp inh)
COCCCNC(=O)CCn1c(=O)c2ccccc2n(CC(=O)Nc2cc(Cl)ccc2OC)c1=O	none (no result: L3MBTL1 block, Sfp inh)
O=C(NCC1COc2ccccc2O1)c1cc(S(=O)(=O)N2CCOCC2)c(Cl)cc1Cl (centres undefined)	G9a block 31.6µM (no result: Sfp inh)
CCOC(=O)c1ccc2oc(=O)n(Cc3ccccc3)c2c1	none (no result: L3MBTL1 block, Sfp inh)
O=C(COC(=O)c1cc2c(s1)CCCC2)Nc1ccc(Cl)cn1	G9a block inconclusive
CCNc1nc(NCC)nc(N/N=C/c2ccc(OC)cc2)n1	none
Cc1cccc(NC(=O)c2ccc(N3CCCCC3)c([N+](=O)[O-])c2)n1	G9a block inconclusive, HP1b chromo inh inconclusive, L3MBTL1 block inconclusive, JMJD2A Tudor inconclusive, BAZ2B block 11µM

Compound activity from PubChem.
